Measurements from the supplement of paper PMC10105736.
Unmarked numbers belong to inactive results.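 The calls were made as follows: active = MAPPIT score above the 99th percentile of random reference set scores in the same batch; inactive = at or below it.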

Legend:
Assay in all cases: MAPPIT interaction score (arbitrary units); higher = stronger binary interaction signal, active = hit call of the paper
[1] = target: nos; settings: MAPPIT configuration: N-N; pair source set: Curagen_high_conf
[2] = target: opa; settings: MAPPIT configuration: N-N; pair source set: Finley_Y2H
[3] = target: prd; settings: MAPPIT configuration: N-N; pair source set: Finley_Y2H
[4] = target: nw; settings: MAPPIT configuration: N-N; pair source set: RRS
[5] = target: otp; settings: MAPPIT configuration: N-N; pair source set: screen_2
[6] = target: ord; settings: MAPPIT configuration: N-N; pair source set: Lit-BM-16
[7] = target: orb; settings: MAPPIT configuration: N-N; pair source set: DPIM
[8] = target: ninaD; settings: MAPPIT configuration: N-C; pair source set: screen_4
[9] = target: nSyb; settings: MAPPIT configuration: N-N; pair source set: DPIM
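Also: HEK293T cells with Epo stimulation, STAT-responsive firefly luciferase reporter, fold induction versus unstimulated cells divided by the larger fold induction of two negative controls lacking either bait or prey.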

B1: 128up (protein)
chain: MSTILEKISAIESEMARTQKNKATSAHLGLLKAKLAKLRRELISPKGGGGGTGEAGFEVAKTGDARVGFVGFPSVGKSTLLSNLAGVYSEVAAYEFTTLTTVPGCIKYKGAKIQLLDLPGIIEGAKDGKGRGRQVIAVARTCNLIFMVLDCLKPLGHKKLLEHELEGFGIRLNKKPPNIYYKRKDKGGINLNSMVPQSELDTDLVKTILSEYKIHNADITLRYDATSDDLIDVIEGNRIYIPCIYLLNKIDQISIEELDVIYKIPHCVPISAHHHWNFDDLLELMWEYLRLQRIYTKPKGQLPDYNSPVVLHNERTSIEDFCNKLHRSIAKEFKYALVWGSSVKHQPQKVGIEHVLNDEDVVQIVKKV
B1 showed an MAPPIT interaction score [1] of 0.2.

B2: croc (protein)
chain: MHTLFSDQNSFTRHYAQTAAGYGSASAVAAASSASAAAAAHYAYDQYSRYPYSASAYGLGAPHQNKEIVKPPYSYIALIAMAIQNAADKKVTLNGIYQYIMERFPYYRDNKQGWQNSIRHNLSLNECFVKVARDDKKPGKGSYWTLDPDSYNMFDNGSFLRRRRRFKKKDVMREKEEAIKRQAMMNEKLAEMKPLKLMTNGILEAKHMAAHAAHFKKEPLMDLGCLSGKEVSHAAMLNSCHDSLAQMNHLAGGGVEHPGFTVDSLMNVYNPRIHHSAYPYHLNEDNLATVASSQMHHVHHAAAAHHAQQLQRHVAHVAHPLTPGGQGAGGQSSGHSPTTISTPHGPAHGGWYTPETPPSEPVPHNGQQGTPTHPGHNNNNSSSVLNHNGVGNGGGGGGGGGGGSSSVLTSSPTSALGFRDMIFEQNQSCQLDTGSPTGSLQSASPPASASVAAASAAAAAAVISSHHHHHHHHAALSGNLGQLGQLSNLSHYRPHVGHYQEYGIKYGV
With B2 the MAPPIT interaction score [2] was -0.778 and the MAPPIT interaction score [3] was -0.752.

B3: CG1161 (protein)
chain: MAHKRLFVYAVLLVICYLVGVTWAETAAQTFPAIGTNSNNNSNAQPAPVPAPAAPAAAAPLAKQVSAPTAAPPAKVIGQPVLAAPGKNSSNSSSTTECVCAGALLPRLDANGKELPICAECKCSHVARNTTLIKVVVIIVIWIISILVIYMLFLMCLDPLLNKRVKANYQEHTNEDDEPTPPLPAVNNQELSARANVLNRVGHQQDKWKRQVREQRRHIYDRHTMLN
Binder B3 has an MAPPIT interaction score [4] of 0.0762.

B4: H15 (protein)
chain: MLLSNQPANTKPQQTPSPSQTQNFKSKLQQQIVSAAAAAAANIANGSSHHHHHQNHHHHHPLNNHHNHNHNQHNISFATDFSIAAIMARGGNAPSSREPSERSLSPASVERYSGQDADDDVDVDVVDCSDSEMPSATAAAAAAATTAAAAAAALQAQQQARQALRVAQQQQQQQQQQRQQTHHHATTGKQQRQHHNHHSSNTNNSSNSGNSNTNSKSSSQRGRSAAAVGAAATPSPPPPPPSQSPEELERLSPEESPAQQPTPKIVGSCNCDDLTPVQCHLETKELWDKFHELGTEMIITKSGRRMFPTVRVSFSGPLRQIQPADRYAVLLDVVPLDSRRYRYAYHRSSWLVAGKADPPPPSRIYAHPDCPLSPEALRKQVVSFEKVKLTNNEMDKSGQVVLNSMHRYQPRIHLVRLSHGQSIPGSPKELQDMDHKTFVFPETVFTAVTAYQNQLITKLKIDSNPFAKGFRDSSRLSDFDRDPMDAFFFDQHMRTAPLRFFPDPLMSQLTPQEADAASMALLEKARQHLQMFGRSPYTEMLLPHLYQRSAAPPPPPPAPHLSAFQLGMWQQQWPQLTAGFLASANQQAALALAAAGANRTPPPSMAVAPPAPATPTSSCGSASPDLRARPQLNHYPQRFSPYQVPQHQASPPASNRAESP
For B4, the MAPPIT interaction score [5] was 0.104.

B5: Sce (protein)
chain: MTSLDPAPNKTWELSLYELQRKPQEVITDSTEIAVSPRSLHSELMCPICLDMLKKTMTTKECLHRFCSDCIVTALRSGNKECPTCRKKLVSKRSLRADPNFDLLISKIYPSREEYEAIQEKVMAKFNQTQSQQALVNSINEGIKLQSQNRPQRFRTKGGGGGGGGGGNGNGAANVAAPPAPGAPTAVGRNASNQMHVHDTASNDSNSNTNSIDRENRDPGHSGTSAASAITSASNAAPSSSANSGASTSATRMQVDDASNPPSVRSTPSPVPSNSSSSKPKRAMSVLTSERSEESESDSQMDCRTEGDSNIDTEGEGNGELGINDEIELVFKPHPTEMSADNQLIRALKENCVRYIKTTANATVDHLSKYLAMRLTLDLGADLPEACRVLNFCIYVAPQPQQLVILNGNQTLHQVNDKFWKVNKPMEMYYSWKKT
Work on B5 yielded an MAPPIT interaction score [6] of 1.68.

B6: ND-ACP (protein)
chain: MSFTQIARSCSRLAATLAPRRVASGILIQSQASRMMHRIAVPSMTSQLSQECRGRWQTQLVRKYSAKPPLSLKLINERVLLVLKLYDKIDPSKLNVESHFINDLGLDSLDHVEVIMAMEDEFGFEIPDSDAEKLLKPADIIKYVADKEDVYE
For B6, the MAPPIT interaction score [7] was 0.0809.

B7: CG5382 (protein)
chain: MGLCKCPKRLVTNQFCFEHRVNVCEHCMVQSHPKCIVQSYLQWLRDSDYISNCTLCGTTLEQGDCVRLVCYHVFHWDCLNARQAALPANTAPRGHQCPACSVEIFPNANLVSPVADALKSFLSQVNWGRNGLGLALLSEEQSSSLKAIKPKVASQAAVSNMTKVHHIHSGGERERTKPNGHDAVSPHSVLLMDAFNPPSAGDYASSRRPLLPRQSPIGGTDRDDNKYQRRTPAELFSRWTRRFYAPSSRPPWRRTWFLVTAGILAFVLFVYLMAWLGRGGSDAVDEGWNNPNPQPNHYE
B7 gave an MAPPIT interaction score [8] of 0.641.

B8: Snap25 (protein)
chain: MPADPSEEVAPQVPKTELEELQINAQGVADESLESTRRMLALCEESKEAGIRTLVALDDQGEQLDRIEEGMDQINADMREAEKNLSGMEKCCGICVLPCNKSQSFKEDDGTWKGNDDGKVVNNQPQRVMDDRNGMMAQAGYIGRITNDAREDEMEENMGQVNTMIGNLRNMALDMGSELENQNRQIDRINRKGESNEARIAVANQRAHQLLK
For B8, the MAPPIT interaction score [9] was 0.399.
